The source of these data is PubChem BioAssay (NCI).

Among the test systems are T-47D breast; BT-549 breast; MDA-MB-435 melanoma; SW-620 colon; MCF7 breast; HCT-116 colon; HCC-2998 colon; KM12 colon.
Common to all, as to experiment: NCI-60 one-dose screen, 48 h (100 = growth as untreated, 0 = no growth, -100 = all killed)
Common to all, as to conditions: 10 µM unless noted

Molecules are shown by their SMILES. The panel holds about 83,000 compounds, 20% with a hit somewhere; the sample as a whole holds those more often.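 The test compound was applied at a single concentration to cells in 96-well plates for 48 hours, and percent growth was recorded.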 A number with no mark means an inactive call. Active and inactive are the calls of the source. Rule for the calls: active = growth percent below 10; inactive = the rest.

As for `O=C(Nc1ccccc1)Nc1ncnc2c1ncn2-c1ccc(Cl)cc1`, the growth with T-47D breast was 63.8%; in the assay on BT-549 breast it was 102%; in the assay with MDA-MB-435 melanoma, 92.1%; in the assay on SW-620 colon it was 97.7%; in the assay on MCF7 breast, 82.5%; in the assay with HCT-116 colon, 36.6%. Besides, the growth with HCC-2998 colon is 105%; with KM12 colon, 87.1%.

Turning to `CC(=O)O[C@@H]1C[C@]2(C(C)C)O[C@@]1(C)[C@@H]1CCC(C)=C1[C@@H]2OC(=O)/C=C/c1ccccc1`, the growth is 76.8% in the assay on T-47D breast; 105% with BT-549 breast; 91.9% in the assay on MDA-MB-435 melanoma; 90.6% in the assay on SW-620 colon; 83.9% in the assay with MCF7 breast; 88.5% with HCT-116 colon. Moreover, the growth with HCC-2998 colon was 103%; in the assay on KM12 colon it was 92.8%.

`COc1cc(-c2nc3sccn3c2-c2ccnc(NCCNS(=O)(=O)c3ccccc3)n2)ccc1F`: the growth is 14.3% with T-47D breast; 67.8% with BT-549 breast; 26% in the assay on MDA-MB-435 melanoma; 86.4% in the assay on SW-620 colon; 37.9% in the assay with MCF7 breast; 42.6% in the assay with HCT-116 colon. Also, the growth in the assay with HCC-2998 colon was 96.5%; in the assay on KM12 colon, 17.1%.

As for `O=C(Nc1cccc(-c2ccc(N3CCOCC3)nn2)c1)Nc1cccc(C(F)(F)F)c1`, the growth was 8.63% (active) with T-47D breast; 40.9% in the assay on BT-549 breast; 69.7% with MDA-MB-435 melanoma; 110% in the assay with SW-620 colon; 55.3% in the assay with MCF7 breast; 68.2% in the assay on HCT-116 colon. For the same molecule, the figures for the growth in the assay on HCC-2998 colon and with KM12 colon were 109% and 55.5%, respectively.

Consider `CN(C)c1ccc(-c2c(C#N)c(N)nn2C(=O)c2ccc(NC(=O)c3ccccn3)cc2)cc1`, for which the growth was 101% in the assay on T-47D breast; 97.8% in the assay on BT-549 breast; 98.2% in the assay with MDA-MB-435 melanoma; 92.8% in the assay with SW-620 colon; 92.5% with MCF7 breast; 90.8% in the assay on HCT-116 colon. Moreover, the growth was 95.2% in the assay with HCC-2998 colon and 88% in the assay with KM12 colon.

Take `O=S(=O)(Nc1cc(F)cc(Cl)c1)c1ccc(-c2cnc(C3CC3)o2)cc1`: the growth with T-47D breast was 31.7%; in the assay on BT-549 breast, 40.6%; in the assay with MDA-MB-435 melanoma, 1.17% (active); with SW-620 colon it was 12%; with MCF7 breast, 13.7%; with HCT-116 colon, 28.1%. Moreover, the growth with HCC-2998 colon is 54.9%; with KM12 colon, 29.4%.

In the case of `COc1c(B(O)O)cccc1-c1nc2c(F)cc3[nH]ncc3c2c2c1CCCC2`, the growth in the assay with T-47D breast was 8.61% (active); with BT-549 breast, -46.1% (active); in the assay on MDA-MB-435 melanoma, 8.04% (active); in the assay on SW-620 colon it was 1.12% (active); with MCF7 breast, -3.83% (active); in the assay with HCT-116 colon, 2.84% (active). Also, the growth was 1.17% (active) with HCC-2998 colon and -12.1% (active) in the assay with KM12 colon.

Take `N#Cc1ccc(O)c(C2=NCC(c3cccc(Oc4ccccc4)c3)O2)c1` (centres undefined): the growth was -12.5% (active) with T-47D breast; 30.6% in the assay with BT-549 breast; 35.2% in the assay on MDA-MB-435 melanoma; 25.6% in the assay with SW-620 colon; 21.4% in the assay on MCF7 breast; 16.9% with HCT-116 colon. Moreover, the growth in the assay on HCC-2998 colon was 43.7%; with KM12 colon it was 21%.

`Nc1n[nH]c2cccc(C#Cc3cccc(C(=O)Nc4cc(C(F)(F)F)cc(C(F)(F)F)c4)c3)c12`: the growth is 73.9% in the assay with T-47D breast; 98.6% in the assay on BT-549 breast; 47.6% in the assay on MDA-MB-435 melanoma; 78.6% in the assay with SW-620 colon; 65.5% in the assay on MCF7 breast; 35.3% in the assay on HCT-116 colon. Besides, the growth in the assay on HCC-2998 colon was 80.3%; with KM12 colon, 43.9%.

In the case of `Cc1ccc2c(Cn3cc(CSc4nc5ccccc5o4)nn3)cc(=O)oc2c1`, the growth is 100% with T-47D breast; 104% in the assay on BT-549 breast; 102% in the assay on MDA-MB-435 melanoma; 106% with SW-620 colon; 100% in the assay on MCF7 breast; 104% in the assay on HCT-116 colon. Besides, the growth is 115% with HCC-2998 colon and 113% in the assay on KM12 colon.

Take `COC(=O)c1nc(-c2ccc(C)cc2)oc1S(=O)(=O)c1cccc(OC)c1`: the growth with T-47D breast was 90%; with BT-549 breast, 70.6%; with MDA-MB-435 melanoma, 100%; with SW-620 colon, 65.5%; in the assay with MCF7 breast, 95.6%; in the assay with HCT-116 colon, 61.6%. Besides, the growth with HCC-2998 colon is 103%; in the assay on KM12 colon, 93.5%.

For `O=S(=O)(NCCCNc1nccc(-c2c(-c3ccc(F)c(O)c3)nc3occn23)n1)c1ccc(Cl)cc1`, the growth in the assay with T-47D breast was 69.1%; with BT-549 breast it was 79.4%; in the assay on MDA-MB-435 melanoma it was 27.6%; in the assay on SW-620 colon, 97.8%; in the assay with MCF7 breast, 55.9%; in the assay on HCT-116 colon it was 32.8%. Further, the growth with HCC-2998 colon is 85.7%; with KM12 colon, 70.2%.

Take `COc1ccc(/C=C(\C#N)n2nnc3ccc(Cl)cc32)cc1`: the growth in the assay with T-47D breast is 51.1%; with BT-549 breast, 68%; with MDA-MB-435 melanoma it was -22.8% (active); in the assay on SW-620 colon it was 11.8%; with MCF7 breast it was 18.6%; in the assay on HCT-116 colon, 39%. Besides, the growth in the assay on HCC-2998 colon was 87.3%; in the assay on KM12 colon, 39.3%.
